# Where “and” joins values, the source holds several entries; their conditions need not be identical. Equal entries are not always repeated. Among all 5,500 compounds or so, about 2,000 (36%) were called active. Not shown: some 18% with an inconclusive outcome. Some of the results follow. A number with no mark means an inactive call. Cut-off read from the data, not from the text of the source: active = normalized growth mostly below about 0.91 (no sharp cut-off); inconclusive = no clear call, values can overlap the other calls; inactive = mostly above about 0.92.
# Assay: chemical genetic growth profiling, strain panel (AID 1159580);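 note: tested at 20 µM; growth read once vehicle control cultures reached saturation at 30 °C; 1 = growth at the plate median or of vehicle wells; lower values mean less growth of the strain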
# Settings: S. cerevisiae deletion strains, growth OD
smiles,measurement,setting,value
COc1ccc(/C=C/C(=O)O)cc1OC,normalized growth,"locus YAL013W, strain DEP1, active compounds read low",1
same,normalized growth,"locus YAL021C, strain ccr4, active compounds read low",1.04
same,normalized growth,"locus YAL026C, strain drs2, active compounds read low",0.99
same,normalized growth,"locus YAL030W, strain snc1, active compounds read low",0.999
same,normalized growth,"locus YBL061C, strain skt5, active compounds read low",0.987
same,normalized growth,"locus YBR009C, strain hhf1, active compounds read low",1.01
same,normalized growth,"locus YBR021W, strain FUR4, active compounds read low",1.04
same,normalized growth,"locus YBR023C, strain chs3, active compounds read low",1.01
same,normalized growth,"locus YBR171W, strain sec66, active compounds read low",0.965
same,normalized growth,"locus YBR229C, strain ROT2, active compounds read low",1.02
same,normalized growth,"locus YBR231C, strain swc5, active compounds read low",0.981
same,normalized growth,"locus YBR279W, strain paf1, active compounds read low",1
same,normalized growth,"locus YCL011C, strain gbp2, active compounds read low",0.991
same,normalized growth,"locus YCL016C, strain dcc1, active compounds read low",1.04
same,normalized growth,"locus YCL029C, strain bik1, active compounds read low",1.02
same,normalized growth,"locus YCL061C, strain MRC1, active compounds read low",0.995
same,normalized growth,"locus YCL069W, strain vba3, active compounds read low",0.955
same,normalized growth,"locus YCR088W, strain abp1, active compounds read low",0.984
same,normalized growth,"locus YDL005C, strain med2, active compounds read low",0.979
same,normalized growth,"locus YDL035C, strain GPR1, active compounds read low",1.14
same,normalized growth,"locus YDL040C, strain nat1, active compounds read low",0.991
same,normalized growth,"locus YDL074C, strain BRE1, active compounds read low",1.4 [resistant] (active)
same,normalized growth,"locus YDL101C, strain DUN1, active compounds read low",1
same,normalized growth,"locus YDL134C, strain PPH21, active compounds read low",1.06
same,normalized growth,"locus YDL185W, strain tfp1, active compounds read low",1
same,normalized growth,"locus YDL192W, strain arf1, active compounds read low",1.03
same,normalized growth,"locus YDR001C, strain nth1, active compounds read low",0.981
same,normalized growth,"locus YDR069C, strain doa4, active compounds read low",0.97
same,normalized growth,"locus YDR101C, strain arx1, active compounds read low",1.01
same,normalized growth,"locus YDR137W, strain rgp1, active compounds read low",1.02
same,normalized growth,"locus YDR159W, strain sac3, active compounds read low",0.94
same,normalized growth,"locus YDR162C, strain NBP2, active compounds read low",1.13
same,normalized growth,"locus YDR195W, strain ref2",0.961
same,normalized growth,"locus YDR297W, strain sur2, active compounds read low",0.984
same,normalized growth,"locus YDR318W, strain mcm21, active compounds read low",1.03
same,normalized growth,"locus YDR334W, strain swr1, active compounds read low",0.975
same,normalized growth,"locus YDR335W, strain msn5, active compounds read low",0.984
same,normalized growth,"locus YDR388W, active compounds read low",1.01
same,normalized growth,"locus YDR392W, strain spt3, active compounds read low",0.943
same,normalized growth,"locus YDR502C, strain sam2, active compounds read low",1.03
same,normalized growth,"locus YEL003W, strain gim4, active compounds read low",0.981
same,normalized growth,"locus YEL037C, strain rad23, active compounds read low",0.981
same,normalized growth,"locus YEL061C, strain CIN8 (second series), active compounds read low",0.976
same,normalized growth,"locus YEL061C, strain CIN8, active compounds read low",1.01
same,normalized growth,"locus YER015W, strain faa2, active compounds read low",1
same,normalized growth,"locus YER016W, strain bim1, active compounds read low",0.991
same,normalized growth,"locus YER110C, active compounds read low",1
same,normalized growth,"locus YER111C, strain swi4, active compounds read low",0.974
same,normalized growth,"locus YER155C, strain BEM2 (second series), active compounds read low",0.958
same,normalized growth,"locus YER155C, strain BEM2, active compounds read low",1.01
same,normalized growth,"locus YER167W, strain BCK2, active compounds read low",1.01
same,normalized growth,"locus YFR010W, strain ubp6, active compounds read low",0.955
same,normalized growth,"locus YGL078C, strain dbp3, active compounds read low",1
same,normalized growth,"locus YGL086W, strain mad1, active compounds read low",1.01
same,normalized growth,"locus YGL167C, strain pmr1, active compounds read low",0.999
same,normalized growth,"locus YGL173C, strain kem1, active compounds read low",0.979
same,normalized growth,"locus YGL227W, strain vid30, active compounds read low",0.984
same,normalized growth,"locus YGL240W, strain doc1, active compounds read low",0.989
same,normalized growth,"locus YGL248W, strain PDE1, active compounds read low",1.12 [resistant] (active)
same,normalized growth,"locus YGL253W, strain hxk2, active compounds read low",0.942
same,normalized growth,"locus YGR078C, strain PAC10, active compounds read low",1.09
same,normalized growth,"locus YGR135W, strain pre9, active compounds read low",1.04
same,normalized growth,"locus YGR252W, strain gcn5, active compounds read low",1.19
same,normalized growth,"locus YHR013C, strain ard1, active compounds read low",0.993
same,normalized growth,"locus YHR027C, strain rpn1, active compounds read low",0.992
same,normalized growth,"locus YHR030C, strain SLT2, active compounds read low",0.949
same,normalized growth,"locus YHR079C, strain IRE1 (second series), active compounds read low",0.998
same,normalized growth,"locus YHR079C, strain IRE1, active compounds read low",0.958
same,normalized growth,"locus YHR094C, strain hxt1, active compounds read low",0.996
same,normalized growth,"locus YHR129C, strain ARP1, active compounds read low",1.02
same,normalized growth,"locus YHR142W, strain chs7, active compounds read low",0.993
same,normalized growth,"locus YHR200W, strain rpn10, active compounds read low",0.999
same,normalized growth,"locus YIL066C, strain RNR3, active compounds read low",1.01
same,normalized growth,"locus YIL073C, strain SPO22, active compounds read low",1.55 [resistant] (active)
same,normalized growth,"locus YIL125W, strain kgd1, active compounds read low",1.02
same,normalized growth,"locus YIR030C, strain dcg1, active compounds read low",0.998
same,normalized growth,"locus YJL092W, strain hpr5, active compounds read low",0.974
same,normalized growth,"locus YJL095W, strain BCK1 (second series), active compounds read low",0.981
same,normalized growth,"locus YJL095W, strain BCK1, active compounds read low",0.972 and 1.18
same,normalized growth,"locus YJL115W, strain asf1, active compounds read low",0.998
same,normalized growth,"locus YJL129C, strain trk1, active compounds read low",0.968
same,normalized growth,"locus YJL134W, strain LCB3, active compounds read low",1.01
same,normalized growth,"locus YJL154C, strain vps35, active compounds read low",0.976
same,normalized growth,"locus YJL164C, strain tpk1, active compounds read low",1.03
same,normalized growth,"locus YJL166W, strain qcr8, active compounds read low",0.999
same,normalized growth,"locus YJL168C, strain set2, active compounds read low",1.01
same,normalized growth,"locus YJL187C, strain SWE1 (second series), active compounds read low",1.03
same,normalized growth,"locus YJL187C, strain SWE1, active compounds read low",1.01
same,normalized growth,"locus YJR043C, strain POL32, active compounds read low",1.06
same,normalized growth,"locus YJR066W, strain TOR1, active compounds read low",0.907
same,normalized growth,"locus YKL009W, strain mrt4, active compounds read low",0.971
same,normalized growth,"locus YKL068W, active compounds read low",0.988
same,normalized growth,"locus YKL085W, strain MDH1 (second series), active compounds read low",1
same,normalized growth,"locus YKL085W, strain MDH1, active compounds read low",1
same,normalized growth,"locus YKL160W, strain elf1, active compounds read low",1.04
same,normalized growth,"locus YKR001C, strain vps1, active compounds read low",1.08
same,normalized growth,"locus YKR026C, strain gcn3, active compounds read low",0.963
same,normalized growth,"locus YKR091W, strain srl3, active compounds read low",1.01
same,normalized growth,"locus YLL001W, strain dnm1, active compounds read low",0.976
same,normalized growth,"locus YLL026W, active compounds read low",0.997
same,normalized growth,"locus YLL041C, strain sdh2, active compounds read low",0.992
same,normalized growth,"locus YLR027C, strain aat2, active compounds read low",1
same,normalized growth,"locus YLR039C, strain RIC1, active compounds read low",1.42 [resistant] (active)
same,normalized growth,"locus YLR058C, strain SHM2, active compounds read low",1.01
same,normalized growth,"locus YLR102C, strain apc9, active compounds read low",0.996
same,normalized growth,"locus YLR113W, strain HOG1, active compounds read low",0.968
same,normalized growth,"locus YLR221C, strain rsa3, active compounds read low",0.95
same,normalized growth,"locus YLR258W, strain gsy2, active compounds read low",1.02
same,normalized growth,"locus YLR262C, strain YPT6 (second series), active compounds read low",0.995
same,normalized growth,"locus YLR268W, strain sec22, active compounds read low",1.05
same,normalized growth,"locus YLR320W, strain mms22, active compounds read low",0.99
same,normalized growth,"locus YLR342W, strain FKS1 (second series), active compounds read low",1.01
same,normalized growth,"locus YLR342W, strain FKS1, active compounds read low",1.01
same,normalized growth,"locus YLR357W, strain rsc2, active compounds read low",0.988
same,normalized growth,"locus YLR370C, strain arc18, active compounds read low",0.971
same,normalized growth,"locus YLR371W, strain rom2, active compounds read low",1.02
same,normalized growth,"locus YLR384C, strain iki3, active compounds read low",0.998
same,normalized growth,"locus YML016C, strain PPZ1, active compounds read low",1
same,normalized growth,"locus YML032C, strain rad52, active compounds read low",1.02
same,normalized growth,"locus YML120C, strain ndi1, active compounds read low",1.01
same,normalized growth,"locus YML124C, strain tub3, active compounds read low",0.994
same,normalized growth,"locus YMR058W, strain fet3, active compounds read low",0.991
same,normalized growth,"locus YMR078C, strain ctf18, active compounds read low",1.01
same,normalized growth,"locus YMR125W, strain sto1, active compounds read low",0.974
same,normalized growth,"locus YMR129W, active compounds read low",1
same,normalized growth,"locus YMR205C, strain PFK2, active compounds read low",1.05
same,normalized growth,"locus YMR223W, strain ubp8, active compounds read low",1.03
same,normalized growth,"locus YMR231W, strain pep5, active compounds read low",0.965
same,normalized growth,"locus YMR307W, strain GAS1, active compounds read low",1.53 [resistant] (active)
same,normalized growth,"locus YNL067W, strain RPL9B, active compounds read low",1
same,normalized growth,"locus YNL071W, strain lat1, active compounds read low",0.998
same,normalized growth,"locus YNL128W, strain TEP1, active compounds read low",1.02
same,normalized growth,"locus YNL183C, strain NPR1, active compounds read low",0.904
same,normalized growth,"locus YNL209W, strain ssb2, active compounds read low",1.01
same,normalized growth,"locus YNL233W, strain BNI4, active compounds read low",1.12
same,normalized growth,"locus YNL248C, strain rpa49, active compounds read low",0.958
same,normalized growth,"locus YNL250W, strain rad50, active compounds read low",1.03
same,normalized growth,"locus YNL271C, strain bni1, active compounds read low",1.02
same,normalized growth,"locus YNL298W, strain CLA4, active compounds read low",1.05
same,normalized growth,"locus YNL307C, strain MCK1, active compounds read low",1.01
same,normalized growth,"locus YNL322C, strain KRE1 (second series), active compounds read low",0.981
same,normalized growth,"locus YNL322C, strain KRE1, active compounds read low",1.01
same,normalized growth,"locus YNR049C, strain mso1, active compounds read low",0.99
same,normalized growth,"locus YNR052C, strain pop2, active compounds read low",1.02
same,normalized growth,"locus YOL006C, strain TOP1, active compounds read low",1.83 [resistant] (active)
same,normalized growth,"locus YOL012C, strain htz1",1.37
same,normalized growth,"locus YOL147C, strain pex11, active compounds read low",1.01
same,normalized growth,"locus YOR001W, strain rrp6, active compounds read low",0.926
same,normalized growth,"locus YOR061W, strain CKA2, active compounds read low",0.995
same,normalized growth,"locus YOR069W, strain VPS5, active compounds read low",1.01
same,normalized growth,"locus YOR070C, strain gyp1, active compounds read low",0.999
same,normalized growth,"locus YOR080W, strain dia2, active compounds read low",0.978
same,normalized growth,"locus YOR083W, strain WHI5, active compounds read low",1.04
same,normalized growth,"locus YOR106W, strain vam3, active compounds read low",1.02
same,normalized growth,"locus YOR136W, strain idh2, active compounds read low",1.01
same,normalized growth,"locus YOR144C, strain elg1, active compounds read low",1
same,normalized growth,"locus YOR184W, strain ser1, active compounds read low",1.08
same,normalized growth,"locus YOR231W, strain MKK1, active compounds read low",0.944
same,normalized growth,"locus YOR265W, strain rbl2, active compounds read low",0.991
same,normalized growth,"locus YOR270C, strain vph1, active compounds read low",0.977
same,normalized growth,"locus YOR290C, strain snf2, active compounds read low",1.04
same,normalized growth,"locus YOR316C, strain cot1, active compounds read low",1.01
same,normalized growth,"locus YPL051W, strain arl3, active compounds read low",0.98
same,normalized growth,"locus YPL078C, strain atp4, active compounds read low",1.03
same,normalized growth,"locus YPL106C, strain sse1, active compounds read low",1.04
same,normalized growth,"locus YPL240C, strain hsp82, active compounds read low",0.986
same,normalized growth,"locus YPL256C, strain CLN2, active compounds read low",0.968
same,normalized growth,"locus YPR119W, strain clb2, active compounds read low",1.01
same,normalized growth,"locus YPR141C, strain kar3, active compounds read low",1
same,normalized growth,"locus YPR163C, strain tif3, active compounds read low",1.02
same,normalized growth,"locus YPR167C, strain met16, active compounds read low",1.03
same,normalized growth,"strain wtn01, active compounds read low",1.02
